A selection: hits, their analogues and other compounds. The true share with any hit is near 3.5%.
SKN-1 inh = suppressors of acrylamide-induced Pgst-4::GFP reporter in worms, primary screen, SKN-1 inhibitor project, whole organism, uHTS, GFP/RFP fluorescence ratio, strain VP596; C. elegans VP596 Pgst-4::GFP/RFP ratio, 24 h; inhibition, % at 21.8 µM; 0.49% of 360,000 active; AID 624304, 2012;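 active means interference check ratio from 0.5 to 1.5 plus GFP to RFP signal ratio inhibition reaching or exceeding a fixed threshold, cut at about 30% in these data, passing the limit was not always enough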
Myeloid diff MLP = induction of myeloid progenitor differentiation, primary screen, cell-based, flow cytometry, MLPCN library; ER-HoxA9 myeloid progenitors, lysozyme-GFP differentiation; calls only at 10 µM; 1% of 360,000 active; AID 624256, 2012;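 active means normalized GFP-positive differentiation at or above the plate's own cutoff, the solvent-only control mean plus 3 SD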;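 further: cells exposed to compound for four days before flow analysis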
CHRM1 PAM = human M1 muscarinic receptor positive allosteric modulators, primary screen, CHO-K1 cells, Fluo-8 calcium fluorescence, 1536-well; 0.088% of 360,000 active; AID 588819, 2011; activation, % at 3 µM; CHO-K1 hM1, ACh EC20; 0% = ACh EC20, 100% = maximal ACh; in the data active means activation above about 19%, passing the limit was not always enough
ATG4B inhibitor = ATG4B protease inhibitors, primary screen, biochemical, fluorescence, uHTS; Cysteine protease ATG4B (Homo sapiens), Q9Y4P1; 0.51% of 340,000 active; ATG4B cleavage of LC3-PLA2, NBD-HPC fluorescence, 1 h; AID 504462, 2011; inhibition, % at 8.33 µM; in the data active means inhibition above about 40%
Target sequence (Q9Y4P1 whole entry, looked up): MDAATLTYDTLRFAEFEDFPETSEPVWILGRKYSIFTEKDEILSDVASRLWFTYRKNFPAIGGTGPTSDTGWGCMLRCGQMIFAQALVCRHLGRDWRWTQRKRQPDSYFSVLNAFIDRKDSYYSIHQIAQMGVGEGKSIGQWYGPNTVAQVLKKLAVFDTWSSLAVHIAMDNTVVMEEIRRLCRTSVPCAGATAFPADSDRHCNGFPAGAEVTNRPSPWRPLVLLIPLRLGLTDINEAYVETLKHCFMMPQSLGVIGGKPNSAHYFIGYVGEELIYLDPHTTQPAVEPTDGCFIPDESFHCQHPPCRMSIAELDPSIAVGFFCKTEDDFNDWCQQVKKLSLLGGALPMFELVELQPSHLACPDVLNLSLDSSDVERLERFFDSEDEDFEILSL
M1 ag = human M1 muscarinic receptor agonists, primary screen, Fluo-8 calcium fluorescence, CHO-K1 cells, HTS; CHO-K1 hM1, agonist mode; 0% DMSO, 100% acetylcholine EC100; AID 588814, 2011; activation, % at 3 µM; Muscarinic acetylcholine receptor M1 (Homo sapiens), P11229; 0.33% of 360,000 active;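 active means activation above the run's mean compound activation plus 3 SD, cut at about 16% in these data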;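 further: peak over basal fluorescence ratio within a 140 s kinetic read after compound addition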
M1 antag = human M1 muscarinic receptor antagonists, primary screen, CHO-K1 cells, Fluo-8 calcium fluorescence, 1536-well; Muscarinic acetylcholine receptor M1 (Homo sapiens), P11229; CHO-K1 hM1, ACh EC80 antagonist; inhibition, % at 3 µM; 1.3% of 360,000 active;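 active means percent inhibition above its own plate's cutoff, namely the mean of that plate's compound wells plus 3 SD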;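 further: peak over basal fluorescence ratio during 140 s after agonist addition; 0% = ACh EC80 plus DMSO and 100% = DMSO alone without agonist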
Numbers without * were called inactive.

How did O=C1c2c(Cl)c(Cl)c(Cl)c(Cl)c2C(=O)N1c1nccs1 do in these assays?
SKN-1 inh: -6.0; Myeloid diff MLP: inactive; CHRM1 PAM: 8.3; ATG4B inhibitor: 8.7; M1 ag: -1.0; M1 antag: -12.8

Results for CCCn1cc(CN2CCCC(C(=O)c3ccc4c(c3)OCO4)C2)c(C)n1 (stereo not drawn) ?
SKN-1 inh: 15.5; Myeloid diff MLP: inactive; CHRM1 PAM: -23.7; ATG4B inhibitor: 27.4; M1 ag: -4.9; M1 antag: 64.6*

What do the screens show for `C=CCN(Cc1ccc(Br)s1)C(=O)c1ccc(OCc2c(C)noc2C)cc1`?
SKN-1 inh: 5.9; Myeloid diff MLP: inactive; CHRM1 PAM: -12.4; M1 ag: -4.9; M1 antag: 10.2

How did N=c1nc2n(cc1F)C1OC(CO)C(O)C1O2 (stereo not drawn) do in these assays?
SKN-1 inh: -6.1; CHRM1 PAM: 7.4; ATG4B inhibitor: -0.6; M1 ag: 4.6; M1 antag: -13.2

Results for Cc1ccc(N2CC(C(=O)NC3CCCCCC3)CC2=O)cc1 (stereo not drawn) ?
SKN-1 inh: 12.2; Myeloid diff MLP: inactive; CHRM1 PAM: 3.8; M1 ag: -1.7; M1 antag: -7.2

How did CCN(CC)C1CCN(Cc2c(C(=O)N3CCCCCCC3)nc3ccc(Cl)cn23)C1 (stereo not drawn) do in these assays?
SKN-1 inh: 19.2; Myeloid diff MLP: inactive; CHRM1 PAM: -11.9; ATG4B inhibitor: 6.7; M1 ag: -6.3; M1 antag: 31.8*

What do the screens show for `O=C(NC1CCCC(C(F)(F)F)C1)c1ccc([N+](=O)[O-])o1` (stereo not drawn)?
SKN-1 inh: 11.0; Myeloid diff MLP: active; CHRM1 PAM: 7.8; ATG4B inhibitor: 6.8; M1 ag: -2.0; M1 antag: -2.3

What do the screens show for `O=C(Nc1ccc([N+](=O)[O-])cc1)OC1CCS(=O)(=O)C1` (stereo not drawn)?
SKN-1 inh: 14.9; Myeloid diff MLP: inactive

Results for O=c1oc2cc(O)ccc2cc1-c1nc2c(s1)CCc1ccccc1-2 ?
SKN-1 inh: -6.6; Myeloid diff MLP: active; CHRM1 PAM: -7.8; ATG4B inhibitor: -7.6; M1 ag: 11.6; M1 antag: 15.7

Results for NC(=O)N1CCN(CCCN2c3ccccc3Sc3cc(Cl)ccc32)CC1 ?
SKN-1 inh: 10.2; Myeloid diff MLP: inactive; CHRM1 PAM: -1.9; M1 ag: -8.2; M1 antag: -1.0

What do the screens show for `Cc1ccc(CN2C(=O)CSc3ccc(C(=O)NCCN4CCOCC4)cc32)cc1`?
SKN-1 inh: -41.9; Myeloid diff MLP: inactive; CHRM1 PAM: 4.6; ATG4B inhibitor: 0.1; M1 ag: -5.2; M1 antag: -7.8

How did CCOC(=O)N1CCC(N2CCCC(CO)(Cc3ccccc3C)C2)CC1 (stereo not drawn) do in these assays?
SKN-1 inh: 7.4; Myeloid diff MLP: inactive; CHRM1 PAM: -19.7; ATG4B inhibitor: -8.3; M1 ag: -10.1; M1 antag: 26.3*

What do the screens show for `COc1ccc(CN2CCN(S(=O)(=O)c3ccc(NC(C)=O)cc3)CC2)cc1`?
SKN-1 inh: -7.4; Myeloid diff MLP: inactive; CHRM1 PAM: 3.3; ATG4B inhibitor: -4.1; M1 ag: -1.5; M1 antag: -5.2

How did Cc1c(Cl)cccc1NC(=O)CSC(N)=O do in these assays?
SKN-1 inh: 0.1; Myeloid diff MLP: inactive; CHRM1 PAM: 3.3; ATG4B inhibitor: -2.2; M1 ag: -4.3; M1 antag: -3.5

How did CC(C)C(=O)Nc1ccc2c(c1)nc(CCN1CCN(c3ccccc3)CC1)n2C do in these assays?
SKN-1 inh: -1.9; Myeloid diff MLP: inactive; CHRM1 PAM: -19.4; ATG4B inhibitor: 3.6; M1 ag: -8.3; M1 antag: 44.5*

Results for Cc1cccc(-n2ncc3c2CCCC3NC(=O)c2ccc[n+]([O-])c2)c1C (stereo not drawn) ?
SKN-1 inh: -5.4; Myeloid diff MLP: inactive; CHRM1 PAM: 5.1; ATG4B inhibitor: -10.7; M1 ag: -3.1; M1 antag: -6.3

Results for CCCc1cc(C(=O)Nc2nccs2)cs1 ?
SKN-1 inh: 33.2*; Myeloid diff MLP: inactive; CHRM1 PAM: -8.4; ATG4B inhibitor: 14.4; M1 ag: -4.4; M1 antag: 15.1

Results for CCCC(c1nnnn1CS(=O)(=O)c1ccc(C)cc1)N1CCC(C(N)=O)CC1 (stereo not drawn) ?
SKN-1 inh: -5.4; Myeloid diff MLP: inconclusive; CHRM1 PAM: 8.2; ATG4B inhibitor: -4.9; M1 ag: -2.8; M1 antag: -10.9

How did O=S(=O)(CCNC1CC1)NC1CCCCC1 do in these assays?
SKN-1 inh: 5.0; Myeloid diff MLP: inactive; CHRM1 PAM: 5.1; M1 ag: -5.4; M1 antag: -15.5

Results for COc1cc(CN2CC(=O)N(c3ccccc3Cl)C2=S)cc(OC)c1OC ?
SKN-1 inh: 4.7; Myeloid diff MLP: inactive; CHRM1 PAM: -17.0; ATG4B inhibitor: -5.3; M1 ag: 1.8; M1 antag: 34.1*

Results for O=C1CCCC2=C1C(c1ccc(O)c(Br)c1)C1=C(CCCC1=O)N2c1ccccc1 ?
SKN-1 inh: 9.1; Myeloid diff MLP: active; CHRM1 PAM: 11.9; ATG4B inhibitor: -0.8; M1 ag: 4.2; M1 antag: -7.5

Results for CCCCc1cc(=O)oc2cc(OCC(=O)NC3CCN(Cc4ccccc4)CC3)ccc12 ?
SKN-1 inh: -12.0; Myeloid diff MLP: active; CHRM1 PAM: 0.0; ATG4B inhibitor: -3.2; M1 ag: -4.4; M1 antag: 6.3

Results for CN(C)c1ccc(-c2csc(C(O)c3ccc(F)cc3)n2)cc1 (stereo not drawn) ?
SKN-1 inh: 13.9; Myeloid diff MLP: inactive; CHRM1 PAM: -22.5; M1 ag: 18.0*; M1 antag: 4.5

Results for O=C(N/N=C/c1ccncc1)c1cccc(S(=O)(=O)Nc2ccc(Cl)cc2)c1 ?
SKN-1 inh: 5.4; Myeloid diff MLP: active; CHRM1 PAM: 6.7; ATG4B inhibitor: 16.3; M1 ag: -1.3; M1 antag: -9.7

How did O=C(O)c1ccccc1-n1c2ccccc2c2ccccc21 do in these assays?
SKN-1 inh: 14.9; Myeloid diff MLP: inactive; CHRM1 PAM: 1.9; ATG4B inhibitor: 0.3; M1 ag: -4.3; M1 antag: -2.6

Results for Cc1nn(Cc2ccc(Cl)c(Cl)c2)c(C)c1NC(=O)c1cc(CC(C)C)on1 ?
SKN-1 inh: -3.8; Myeloid diff MLP: inactive; CHRM1 PAM: -21.1; ATG4B inhibitor: -4.9; M1 ag: -8.4; M1 antag: 28.6*

From PubChem
